98 compounds from PubChem BioAssay AID460 (PCMD, 2006) can be followed below.

Hit rate of the full screen: of about 58,000 compounds, about 100 (0.17%) were called active. No stated cut-off is given here; in the data, active means inhibition above about 45%; inactive means the rest. The full list was thinned out, with actives kept by preference.

The target of the experiment is Procathepsin L (Homo sapiens) (UniProt P07711). In words: inhibitors of human cathepsin L, biochemical (AID 460).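 Further: 0% = enzyme with no compound and 100% = no enzyme blank.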 As to conditions: purified cathepsin L, fluorogenic substrate, fluorescence; stronger effect = higher value;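 tested at 10 µM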.
Procathepsin L (Homo sapiens), sequence (P07711 114-288 limits assumed): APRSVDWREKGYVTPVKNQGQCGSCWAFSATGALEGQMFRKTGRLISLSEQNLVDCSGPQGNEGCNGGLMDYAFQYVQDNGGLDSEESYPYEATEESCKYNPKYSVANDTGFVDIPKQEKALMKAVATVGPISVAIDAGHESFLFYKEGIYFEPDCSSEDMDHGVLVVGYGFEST
Procathepsin L (Homo sapiens), sequence (P07711 292-333 limits assumed): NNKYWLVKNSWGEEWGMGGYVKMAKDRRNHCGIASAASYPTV
Usually inhibition stands for the drop in the measured response relative to a control, in per cent. Turning to `COc1ccc(Cn2cccc(NC(=O)Nc3ccc(C#N)cc3)c2=O)cc1`, the inhibition is -10.3% (inactive).

For the compound `CC(C)n1c(C(O)c2ccccc2)nc2ccccc21` (stereo not drawn), the inhibition is 2.15% (inactive).

As to `CC(C)c1ccc(NS(=O)(=O)c2cn(C)c(=O)n(C)c2=O)cc1`, the inhibition is 12.5% (inactive).

For `CCOC(=O)N1CCN(C(=O)CN(C2CCCCC2)S(C)(=O)=O)CC1`, the inhibition was -8.17% (inactive).

`N#CNC1=NCN(CCc2ccccc2)CN1`: the inhibition is 17.9% (inactive).

`COC(=O)c1cc(OC)c(OC)cc1NC(=O)C1CCCO1` (stereo not drawn): the inhibition is 17.4% (inactive).

For `Cn1c(=O)c(C(=O)Nc2ncccn2)c(O)c2ccccc21`, the inhibition was -15.3% (inactive).

For the compound `Cc1ccc(C(=O)Nc2ccc3c(c2)OCO3)cc1S(=O)(=O)N1CCCCC1`, the inhibition is 41.8% (inactive).

`O=c1cc(O)nc(SCc2ccccc2Cl)[nH]1`: the inhibition is -2.97% (inactive).

Turning to `CCOc1cc(C)c(Cl)cc1S(=O)(=O)n1nnc2ccccc21`, the inhibition is 3.04% (inactive).

As to `COC(=O)C1C(=O)CC(C)(O)C(C(=O)OC)C1c1ccc2c(c1)OCO2` (stereo not drawn), the inhibition was 11.2% (inactive).

For `C=CCc1cccc2cc(C(=O)OCC)c(=O)oc12`, the inhibition was 5.84% (inactive).

`CCCCC(CC)C(=O)Nc1ccc(Cl)cn1` (stereo not drawn): the inhibition was 1.2% (inactive).

`COc1ccc(C2CC(c3ccc(C)cc3)Nc3nc(N)nn32)cc1` (stereo not drawn): the inhibition is -0.09% (inactive).

As for `CC1CCc2c(sc3c2C2=NS(=O)(=O)CCN2C=N3)C1` (stereo not drawn), the inhibition is 0.12% (inactive).

Take `COc1ccc(N2CCN(CCNC(=O)CCN3C(=O)COc4ccccc43)CC2)cc1`: the inhibition is 104% (active).

In the case of `Cc1nc(-c2ccc(NC(=O)c3cccs3)cc2)cs1`, the inhibition is 6.73% (inactive).

`Cc1ccc(S(=O)(=O)n2nc(OC(=O)C(C)(C)C)cc2N)cc1`: the inhibition is 9.62% (inactive).

Consider `c1ccc2[nH]c(-c3nc4ccccc4[nH]3)nc2c1`, for which the inhibition was 3.52% (inactive).

In the case of `O=C(c1ccccc1)c1ccc2nc(N3CCCCC3)c3nncn3c2c1`, the inhibition is -3.17% (inactive).

For the compound `COc1cc(C2C(C#N)=C(C)NC3=C2C(=O)CC(C)(C)C3)ccc1O` (stereo not drawn), the inhibition is 4.18% (inactive).

Consider `COc1ccc2occ(C(=O)c3ccc(N=C(C)N(C)C)cc3)c2c1`, for which the inhibition is 1.28% (inactive).

Regarding `Cc1ccc(C)c(N(CC(=O)NCc2ccco2)C(=O)CCC(=O)Nc2ccccn2)c1`, the inhibition was -0.88% (inactive).

On to `CCCC(C(=O)NCc1ccco1)N(C(=O)CNS(=O)(=O)c1ccccc1)C1CCCC1` (stereo not drawn), for which the inhibition is 10.1% (inactive).

As to `OC(COc1cccc2ccccc12)CN1CCN(c2ccccn2)CC1` (stereo not drawn), the inhibition was 7.74% (inactive).

`Cc1nnc(NC(=O)CSc2nccn2-c2cccc(C)c2C)s1`: the inhibition is 3.56% (inactive).

Take `CCOCCOC(=O)C1=C(C)N(C)C(=O)NC1c1ccccc1F` (stereo not drawn): the inhibition was -0.79% (inactive).

Take `COCCNC(=O)C(C#N)c1nc2ccccc2nc1N1CCN(Cc2ccc3c(c2)OCO3)CC1` (stereo not drawn): the inhibition is -9.53% (inactive).

`Cc1cc(C)c(C(=O)CN2C(=O)CCC2=O)cc1C`: the inhibition is 5.02% (inactive).

As for `Cc1cc(C)cc(NC(=O)N2CCC(NC(=O)c3ccc(F)cc3)CC2)c1`, the inhibition was 15.2% (inactive).

Regarding `COc1ccc(CCN=C2SCC(=O)N2C)cc1OC`, the inhibition was 11.7% (inactive).

With `CCCOc1ccc(CN(CCO)CCO)cc1C(=O)OC`, the inhibition is 8.62% (inactive).

With `CCC(=O)Nc1nc(OC)cc(OC)n1`, the inhibition is -4.97% (inactive).

In the case of `NS(=O)(=O)c1ccc(CCNC(=O)Nc2ccc(Cl)cc2)cc1`, the inhibition was 0.5% (inactive).

Turning to `C=CCN1C(=O)C(O)(CC(=O)c2ccc(Cl)cc2)c2ccccc21` (stereo not drawn), the inhibition was 0.03% (inactive).

Regarding `COC(=O)C1=C(C)N(C)C(C)=C(C(=O)OC)C1c1cccc(Br)c1`, the inhibition is 10.9% (inactive).

`COc1ccc2[nH]c(=O)c(CN(CC3CCCO3)C(=O)Nc3ccccc3)cc2c1` (stereo not drawn): the inhibition was -6.3% (inactive).

For `CC(=O)Nc1nc(C)c(Cc2ccccc2)c(=O)[nH]1`, the inhibition is -7.6% (inactive).

For `O=C(/C(=N\O)n1cncn1)c1ccc(Br)cc1Br`, the inhibition was 5.57% (inactive).

As for `CC(=O)Oc1cc2c(C(=O)NCCN3CCOCC3)c(C)oc2c2ccccc12`, the inhibition is -9.79% (inactive).

For the compound `O=C(NC12CC3CC(CC(C3)C1)C2)N1CCCC(CO)C1` (stereo not drawn), the inhibition is 2.74% (inactive).

For the compound `CC(C)CCNC(=O)CN(C(=O)Cn1nnc(-c2ccc(F)cc2)n1)C1CCCC1`, the inhibition is 12.4% (inactive).

Regarding `CCn1c2c(c3ccc(OC)cc31)CCCC2=O`, the inhibition was -5.8% (inactive).

Consider `COc1ccccc1N1CCN(C(=O)c2cc(-c3ccc(Cl)c(Cl)c3)on2)CC1`, for which the inhibition was 1.59% (inactive).

With `CC12COC3(C(=O)Nc4ccc(Cl)cn4)CC1CCC32C` (stereo not drawn), the inhibition is 11.5% (inactive).

Consider `COc1cc(-c2nn3c(-c4cccc(C)c4)nnc3s2)cc(OC)c1OC`, for which the inhibition was 0.7% (inactive).

In the case of `O=C(CCCC(=O)N(CC(=O)NC1CCCC1)Cc1ccccc1Cl)Nc1ccccn1`, the inhibition was 9.21% (inactive).

`O=c1cc(Cn2nnc(-c3ccc(Cl)cc3)n2)nc2sccn12`: the inhibition was 18.2% (inactive).

In the case of `C=CCNC(=O)c1ccc(C)c(Br)c1`, the inhibition is 21.6% (inactive).

In the case of `CCn1cc(C(=O)NCc2ccc(OC)cc2OC)c(=O)c2ccc(C)nc21`, the inhibition was -0.88% (inactive).

Regarding `CC1=NC2(CCCc3c2no[n+]3[O-])N(O)C1(C)C` (stereo not drawn), the inhibition was 1.32% (inactive).

For the compound `CCOC(=O)c1cc2c(n(-c3ccc(C)cc3)c1=O)CCCC2=O`, the inhibition was -1.99% (inactive).

As for `C=CCn1c2ccccc2c2nnc(SC(CC)C(=O)Nc3nc(C)c(C(=O)OCC)s3)nc21` (stereo not drawn), the inhibition was -6.76% (inactive).

As for `CCOC(=O)c1[nH]c2ccc(C)cc2c1N=C(C)N(C)C`, the inhibition was 0.54% (inactive).

As for `CCOC(=O)C1(C(F)(F)F)N=C(N(C)C)OC(N(C)C)=N1`, the inhibition is -0.15% (inactive).

On to `CCOC(=O)c1ccc(COC(=O)c2cc(=O)[nH]c3ccccc23)o1`, for which the inhibition is 2.07% (inactive).

With `Cc1cc(NC(=O)CCC2COc3ccccc3O2)no1` (stereo not drawn), the inhibition is 0.43% (inactive).

`COc1ccc(Br)cc1/C=N/n1c(C)nnc1C`: the inhibition is 12.8% (inactive).

`Cc1cc(Cl)c(S(=O)(=O)NCCC(=O)O)cc1OCC(N)=O`: the inhibition was 4.48% (inactive).

For the compound `C=CCn1c(=N)n(CC(O)COc2ccc(OC)cc2)c2ccccc21` (stereo not drawn), the inhibition was 0.78% (inactive).

In the case of `COc1ccc(OC)c(S(=O)(=O)N(C)CC(=O)N2CCN(c3ccccc3)CC2)c1`, the inhibition was -0.18% (inactive).

Consider `OC1CN=C2Sc3ccccc3N2C1` (stereo not drawn), for which the inhibition is -0.84% (inactive).

For the compound `CCOC(=O)c1ccc(NC(=O)CSc2nnc(COc3ccccc3OC)n2C)cc1`, the inhibition was -5.46% (inactive).

Take `COc1ccc(C2CC(c3ccccc3)Nc3ncnn32)cc1` (stereo not drawn): the inhibition is 20.2% (inactive).

Regarding `O=C(CCN1C(=O)COc2ccccc21)NCCCN1CCN(c2ccc(F)cc2)CC1`, the inhibition is 5.08% (inactive).

Turning to `Cc1c(C(=O)N2CC(C)OC(C)C2)sc2nc(-c3ccccc3)cn12` (stereo not drawn), the inhibition is 23% (inactive).

Turning to `Cc1nc2ccc(NC(=O)N3CCC(c4ccccc4)C3)cc2nc1C` (stereo not drawn), the inhibition is -130% (inactive).

On to `CCOC(=O)C1CCc2nc3ccccc3c(=O)n21` (stereo not drawn), for which the inhibition is 17.4% (inactive).

With `Cc1ccc(C2CC(=O)NC(SCC(=O)OCc3ccccc3)=C2C#N)o1` (stereo not drawn), the inhibition is 1.51% (inactive).

In the case of `CCCOC(=O)CC1C(=O)NCCN1Cc1ccc(F)cc1` (stereo not drawn), the inhibition was -5.6% (inactive).

For `Cn1c(=O)n(CCc2ccccc2)c(=O)c2c1nc1n2CCCN1c1ccccc1`, the inhibition was 0.95% (inactive).

For the compound `COc1ccc(C(=O)NCCc2ccc(S(N)(=O)=O)cc2)cc1OC`, the inhibition is 15.1% (inactive).

As to `c1ccc2c(c1)OCC(CNc1ncnc3nc[nH]c13)O2` (stereo not drawn), the inhibition was 81.5% (active).

On to `Cn1c(=O)c2cn(-c3cccc4ccccc34)cc2n(C)c1=O`, for which the inhibition was 6.9% (inactive).

With `CN1CCN(S(=O)(=O)c2ccc3[nH]cc(C(=O)O)c(=O)c3c2)CC1`, the inhibition was -3.14% (inactive).

Consider `CCN(CC(=O)Nc1ccc2c(c1)OCCO2)Cc1cc(=O)oc2cc(C)c(C)cc12`, for which the inhibition is 0.7% (inactive).

For `Cc1ccc(C2CC(c3cccc(Br)c3)n3nc(N)nc3N2)cc1` (stereo not drawn), the inhibition is 19.9% (inactive).

As to `CN(C(=O)COc1ccccc1)c1nnc(-c2ccncc2)s1`, the inhibition is -26.7% (inactive).

With `O=C(NC1CCCC1)c1ccc(Br)s1`, the inhibition was -2.98% (inactive).

As for `COCCn1c(=O)[nH]c2cc(C(=O)NCc3cccnc3)ccc2c1=O`, the inhibition was 1.59% (inactive).

For `CCOC(=O)C(CC)Sc1ncnc2c1nnn2-c1ccc(F)cc1` (stereo not drawn), the inhibition is 7.22% (inactive).

On to `COc1ccc(CCNC(=O)CSc2nnc(CNC(=O)c3cccs3)o2)cc1OC`, for which the inhibition was 3.37% (inactive).

As for `CCCN1CCN(CCCNC(=O)CN2C(=O)COc3ccccc32)CC1`, the inhibition was -8% (inactive).

With `Cc1ccc(OCC(O)CN2CCN(CC(O)COc3ccc(C)cc3Cl)CC2)c(Cl)c1` (stereo not drawn), the inhibition was 24.6% (inactive).

Turning to `COc1ccc(OCCCON2C(=O)c3ccccc3C2=O)cc1`, the inhibition is -4.83% (inactive).

For `COc1ccc(-c2ccnc(SCC(=O)N3CCOCC3)n2)cc1`, the inhibition is 11.9% (inactive).

On to `CN(C(=O)c1ccno1)c1nnc(-c2cccnc2)s1`, for which the inhibition was -4.38% (inactive).

In the case of `c1ccc(CSc2nnc(-c3ccco3)c(-c3ccco3)n2)cc1`, the inhibition was 10.8% (inactive).

In the case of `CCn1c(CSc2nncn2-c2ccc(OC)cc2)nc2cc(S(=O)(=O)N(C)C)ccc21`, the inhibition was 15% (inactive).

For the compound `Cc1cccn2c(=O)c3cc(C#N)c(=O)n(CCCN4CCOCC4)c3nc12`, the inhibition was -56.6% (inactive).

Consider `c1ccc(-c2cn3cccnc3n2)cc1`, for which the inhibition is -283% (inactive).

For `CCOc1cc(/C=N/O)cc(Br)c1OC`, the inhibition is 2.18% (inactive).

As to `CC(=O)N1CC2(C)CN(C(C)=O)CC(C)(C1)C2=O`, the inhibition was -7.32% (inactive).

As to `CCCc1cc(=O)[nH]c(SCC(=O)OCc2ccccc2)n1`, the inhibition was -7.39% (inactive).

As for `O=C(CCN1C(=O)C2C3C=CC(C3)C2C1=O)Nc1ccccc1F` (stereo not drawn), the inhibition is -4.07% (inactive).

Turning to `Cc1cc(OCCN2CCCC2)ccc1C(C)C`, the inhibition is 3.61% (inactive).

Consider `O=C(Nn1cc(C(=O)N2CCN(c3ccccc3F)CC2)c2ccccc2c1=O)c1cnccn1`, for which the inhibition was -5.99% (inactive).

Regarding `Nc1ccc(SCCN2C(=O)c3ccccc3C2=O)cc1`, the inhibition is 7.88% (inactive).
